Source: the supplement of paper PMC10127200
Counter-ions that a name gives are not always drawn.

What was measured:
Assay in all cases: Euclidean distance of Cell Painting phenotypic profile (signed KS, 77 features) to DMSO centroid (dimensionless distance); 5 or 10 uM (library dependent); higher = stronger phenotypic change vs DMSO (phenoactivity)
Settings in all cases: 48 h
786-O = test system: 786-O
How it was run: (§1)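 Five cancer lines and a healthy fibroblast line received library compounds at 10 or 5 uM (library-dependent, 0.1% DMSO final) for 48 h. Stained cells were imaged confocally at 20X (9 fields/well). Harmony extracted 77 features, each scored as a signed Kolmogorov-Smirnov statistic against same-plate vehicle wells. Profiles were plate-position corrected, correlation-weighted and replicate-averaged at the top dose. Phenoactivity is the Euclidean distance from each profile to the median vehicle profile.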

A549 = test system: A549
How it was run: as §1

DU145 = test system: DU145
How it was run: as §1

FB = test system: FB
How it was run: as §1

HEPG2 = test system: HEPG2
How it was run: as §1

OVCAR4 = test system: OVCAR4
How it was run: as §1

SMILES	Euclidean distance (786-O)	Euclidean distance (A549)	Euclidean distance (DU145)	Euclidean distance (FB)	Euclidean distance (HEPG2)	Euclidean distance (OVCAR4)
c1cncc(CN2CCC(n3ncc4c(N5CCOCC5)nc(-c5ccc6[nH]ccc6c5)nc43)CC2)c1	4.57	4.67	4.08	4.59	3.78	3.57
CCCCC1C(=O)N(c2ccccc2)N(c2ccccc2)C1=O [Phenylbutazone]	0.905	0.759	1.5	1.25	0.482	1
COc1cc(Nc2c(C#N)cnc3cc(OCCCN4CCN(C)CC4)c(OC)cc23)c(Cl)cc1Cl [Bosutinib (SKI-606)]	3.85	3.56	2.93	3.66	3.22	4.14
CO[C@@]1(NC(=O)Cc2cccs2)C(=O)N2C(C(=O)O)=C(COC(N)=O)CS[C@@H]21 [Cefoxitin sodium]	1.26	0.874	1.51	1.02	0.857	0.983
O=c1[nH]cc(F)c(=O)[nH]1 [Fluorouracil (5-Fluoracil. 5-FU)]	1.5	3.01	1.12	2.37	2.13	2.12
COC(=O)N1CCN(Cc2cccc(NC(=O)Nc3ccc(C)nc3)c2F)CC1	1.27	1.17	0.538	0.851	0.768	1.28
CC(C)(C)NCC(O)c1ccc(O)c(CO)c1 (configuration not stated) [Salbutamol Sulfate]	1.57	0.928	1.27	0.735	1.31	1.78
CCCCCCCN(CC)CCCC(O)c1ccc(NS(C)(=O)=O)cc1 (configuration not stated) [Ibutilide Fumarate]	1.19	0.555	1.13	1.27	1.2	1.47
CC(C)(OCc1nn(Cc2ccccc2)c2ccccc12)C(=O)O [Bindarit]	0.377	0.614	0.791	0.934	0.939	0.825
Cn1cc(-c2nc(N[C@@H]3CCCC[C@@H]3N)c(F)c3c2C(=O)NC3)cn1	2.54	2.93	2.88	2.99	1.85	2.99
CCC(CC)(NC(=O)C(C)C)C(=O)N[C@@H](CCCN=C(N)N)C(=O)NC1(C(=O)NC(c2ccc(F)cc2)c2ccc(F)cc2)CCCC1	0.761	0.796	1.14	0.736	0.712	0.893
O=C(Nc1ccc([N+](=O)[O-])cc1Cl)c1cc(Cl)ccc1O [Niclosamide]	2.27	2.95	2.1	3.12	0.819	2.45
CCN(CCCCOC(=O)c1ccc(OC)c(OC)c1)C(C)Cc1ccc(OC)cc1 (configuration not stated) [Mebeverine Hydrochloride]	0.875	1.21	1.06	1.29	0.855	1.91
COc1cc(C(=O)NC2CCCNC2)cc(OC)c1OC (configuration not stated) [Troxipide]	1.15	1.12	1.81	0.842	1.83	1.43
O=C1NCC2(CCN(CCc3ccccc3)CC2)O1 [Fenspiride HCl]	0.914	1.2	1.2	1.2	1.08	1.26
CN(C)CCOC(=O)COc1ccc(Cl)cc1 [Meclofenoxate (Centrophenoxine) HCl]	0.714	0.913	1.3	0.93	1.13	1.29
COc1cc(C2Oc3cc([C@H]4Oc5cc(O)cc(O)c5C(=O)[C@@H]4O)ccc3OC2CO)ccc1O (some centres not stated) [Silibinin]	0.696	1.28	0.646	0.713	0.547	0.847
O=C(c1cc(Cc2n[nH]c(=O)c3ccccc23)ccc1F)N1CCN(C(=O)C2CC2)CC1	1.56	1.23	0.958	1.7	1.21	1.11
CCCCc1oc2ccccc2c1C(=O)c1cc(I)c(OCCN(CC)CC)c(I)c1 [Amiodarone HCl]	1.56	1.84	2.02	1.95	2.01	2.4
Cc1cc(C)c(CNC(=O)c2cc(-c3ccc(CN4CCOCC4)cc3)cc3c2cnn3C2CCCC2)c(=O)[nH]1	1.48	1.7	0.808	1.97	1.44	0.692
CC/C=C\C/C=C\C/C=C\C/C=C\C/C=C\C/C=C\CCC(=O)O [Docosahexaenoic Acid]	1.08	0.581	0.837	1.06	0.766	1.1

SMILES	Euclidean distance (786-O)	Euclidean distance (A549)	Euclidean distance (DU145)	Euclidean distance (FB)	Euclidean distance (HEPG2)	Euclidean distance (OVCAR4)
CC(=O)OCC(=O)[C@@]1(O)[C@H](C)C[C@H]2[C@@H]3CCC4=CC(=O)C=C[C@]4(C)[C@@]3(F)[C@@H](O)C[C@@]21C [Dexamethasone Acetate]	1.08	2.1	2.41	1.85	0.691	1.67
N#CC(c1ccnc(OCc2ccc(CN3CCOCC3)cc2)n1)c1nc2ccccc2s1 (configuration not stated) [Bentamapimod]	1.54	1.83	1.31	1.81	1.38	1.36
O=S(=O)(c1ccccc1)c1cnc2c(N3CCNCC3)cccc2c1	0.96	0.917	0.761	0.827	1.94	0.986
C[C@@H](NC(=O)c1ncnc(N)c1Cl)c1ncc(C(=O)Nc2cc(C(F)(F)F)c(Cl)cn2)s1	1.57	2.12	1.59	1.41	0.931	1.52
COC(=O)C1=CO[C@@H](O[C@@H]2O[C@H](CO)[C@@H](O)[C@H](O)[C@H]2O)[C@@H]2[C@@H](C)[C@@H](O)C[C@H]12 [Loganin]	0.879	0.804	1.02	0.781	0.691	0.971
CCCCCCc1ccc(O)cc1O [Hexylresorcinol]	1.35	0.943	0.978	0.936	1.32	1.16
CN[C@H]1CC[C@@H](c2ccc(Cl)c(Cl)c2)c2ccccc21 [Sertraline HCl]	2.46	2.13	1.74	2.83	4.1	2.02
CCC(=O)N1CC[C@H](Nc2ncnc3c2CN(c2cnc(OC)c(C(F)(F)F)c2)CC3)C1 [leniolisib(CDZ 173)]	1.06	1.1	1.67	1.76	0.969	1.59
Cc1cc(S(=O)(=O)O)c2c(C)ccc(C(C)C)cc1-2 [Sodium gualenate]	1.2	0.401	0.867	1.3	1.18	1.13
O=C(O)CCCN1CCC(O[C@@H](c2ccc(Cl)cc2)c2ccccn2)CC1 [Bepotastine]	0.883	0.582	0.573	0.639	0.595	0.955
C[C@H](NC(=O)Cc1cc(F)cc(F)c1)C(=O)N[C@H](C(=O)OC(C)(C)C)c1ccccc1	1.92	1.48	1.11	0.913	1.57	1.26
N#C/C(=C1/SC[C@@H](c2ccc(Cl)cc2Cl)S1)n1ccnc1 [Luliconazole]	1.47	1.03	0.686	1.08	0.589	1.1
CN(C)c1cc(NC(=O)CNC(C)(C)C)c(O)c2c1C[C@H]1C[C@H]3[C@H](N(C)C)C(O)=C(C(N)=O)C(=O)[C@@]3(O)C(O)=C1C2=O [Tigecycline]	1.81	0.996	1.03	1.6	1.09	1.18
O=C1c2c(O)cc(O)cc2OC(c2ccc(O)c(O)c2)C1O (configuration not stated) [Taxifolin (Dihydroquercetin)]	1.12	0.542	1.09	1.25	0.834	0.517
C[C@@](Cc1ccc(O)c(O)c1)(NN)C(=O)O [Carbidopa]	1.38	1.06	0.985	1.1	0.878	1.05
COc1cc2nc(N3CCN(C(=O)C4CCCO4)CC3)nc(N)c2cc1OC (configuration not stated) [Terazosin HCl]	1.12	0.699	0.618	1.15	1.33	1.01
C[C@@H]1NC(=O)[C@@H](N)CNC(=O)[C@H](C2CCNC(=N)N2)NC(=O)/C(=C/NC(N)=O)NC(=O)[C@H](CNC(=O)CC(N)CCCN)NC1=O.N=C1NCC[C@H]([C@@H]2NC(=O)/C(=C/NC(N)=O)NC(=O)[C@H](CNC(=O)C[C@@H](N)CCCN)NC(=O)[C@H](CO)NC(=O)[C@@H](N)CNC2=O)N1 [Capreomycin Sulfate]	0.925	0.995	1.37	1.11	0.78	1.14
CC(=O)OCC(=O)[C@@]12OC(C)(C)O[C@@H]1C[C@H]1[C@@H]3C[C@H](F)C4=CC(=O)C=C[C@]4(C)[C@@]3(F)[C@@H](O)C[C@@]12C [Fluocinonide]	1.34	2.13	2.47	1.51	0.846	1.99
CC(C)(C)NC(=O)[C@H]1CC[C@H]2[C@@H]3CC[C@H]4NC(=O)C=C[C@]4(C)[C@H]3CC[C@]12C [Finasteride]	1.26	0.717	0.682	0.871	0.391	1.18
CCOC(=O)C1=C(COCCN)NC(C)=C(C(=O)OC)C1c1ccccc1Cl (configuration not stated) [Amlodipine]	0.785	0.917	0.877	1.06	1.06	0.837
O=C(O)c1cc(/N=N/c2ccc(S(=O)(=O)Nc3ccccn3)cc2)ccc1O [Sulfasalazine]	1.02	0.839	0.638	1.14	0.963	0.897
